Reference: the supplement of paper PMC7695840
Counter-ions that a name gives are not always drawn.

system: Staphylococcus aureus MW2 delta-mecA (mecA-); test: normalized GFP fluorescence (growth of mecA- strain) (fraction of control range); higher = more growth of mecA- strain; conditions: compound concentration: 150 uM; cefoxitin: subinhibitory; fluorescent label: GFP
Method in brief: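 Compound at 150 μM (1.5% DMSO) in 1536-well plates received 5 µL/well of pre-induced S. aureus MW2 cells mixed 1:1, gene-carrying with DsRed and gene-deleted with GFP, in LB with a daily-set subinhibitory antibiotic dose, single replicate. After 20 h unshaken at 37 °C, 90% humidity, DsRed (540/590) and GFP (485/520) were measured and scaled per plate between single-strain control medians. Plates with high untreated ratios and rows with DsRed/GFP >10 were excluded.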

| SMILES | normalized GFP fluorescence |
| --- | --- |
| O=C(CCBr)N1CCN(C(=O)CCBr)CC1 | 0.631 |
| CCCCCCOC(=O)NC(=N)c1ccc(NCc2nc3cc(C(=O)N(CCC(=O)OCC)c4ccccn4)ccc3n2C)cc1 [BIBR-1048 (Dabigatran)] | 0.0654 |
| OC(CCN1CCCCC1)(c1ccccc1)C1CC2C=CC1C2 (stereo not given) [Biperiden hydrochloride] | 0.119 |
| CC(=O)CCCCn1c(=O)c2c(ncn2C)n(C)c1=O | 0.276 |
| COC(=O)C1=C(C)NC(C)=C(C(=O)OCCN(C)Cc2ccccc2)C1c1cccc([N+](=O)[O-])c1 (stereo not given) | -0.00636 |
| COCCCOc1ccnc(C[S+]([O-])c2nc3ccccc3[nH]2)c1C (stereo not given) | 0.186 |
| O=C(C1CCCCC1)N1CC(=O)N2CCc3ccccc3C2C1 (stereo not given) | 0.421 |
| CN1CCC(=C2c3ccccc3CCc3cccnc32)CC1 | 0.396 |
| CCOC(=O)[C@H](CCc1ccccc1)N[C@@H](C)C(=O)N1[C@H](C(=O)O)C[C@@H]2CCC[C@@H]21 | 0.338 |
| CC(=O)[C@H]1CC[C@H]2[C@@H]3C[C@H](C)C4=CC(=O)CC[C@]4(C)[C@H]3[C@@H](O)C[C@]12C | 0.258 |
| CN(C)CCC=C1c2ccccc2C=Cc2ccccc21 | 0.0981 |
| CC(C)COCC(CN(Cc1ccccc1)c1ccccc1)N1CCCC1 (stereo not given) | 0.00856 |
| Nc1nc(O)c2ncn(CCC(CO)CO)c2n1 | 0.331 |
| NC[C@@H]1O[C@@H](O[C@H]2[C@H](O)[C@@H](O[C@H]3O[C@H](CO)[C@@H](O)[C@H](N)[C@H]3O)[C@H](N)C[C@@H]2N)[C@@H](O)[C@H](O)[C@H]1O | 0.472 |
| C[C@@H]1O[C@@H](OC[C@H]2O[C@@H](Oc3c(-c4ccc(OCCO)c(OCCO)c4)oc4cc(OCCO)cc(O)c4c3=O)[C@H](O)[C@@H](O)[C@@H]2O)[C@H](O)[C@H](O)[C@H]1O [Troxerutin] | 0.934 |
| CC1(C)[C@@H](OC(=O)CCC(=O)O)CC[C@]2(C)[C@H]3C(=O)C=C4[C@@H]5C[C@@](C)(C(=O)O)CC[C@]5(C)CC[C@@]4(C)[C@]3(C)CC[C@@H]12 | 0.146 |
| NC[C@H](O)c1ccc(O)c(O)c1 | 0.502 |
| CN1CCN2c3ccccc3Cc3ccccc3C2C1 (stereo not given) | 0.0802 |
| COc1cc(Nc2ncc(F)c(Nc3ccc4c(n3)N(COP(=O)(O)O)C(=O)C(C)(C)O4)n2)cc(OC)c1OC | 0.774 |
| COc1cc2c(cc1Cc1cccc(Cl)c1F)c(=O)c(C(=O)O)cn2[C@H](CO)C(C)C [Elvitegravir (GS-9137)] | 0.0202 |

| SMILES | normalized GFP fluorescence |
| --- | --- |
| Nc1c(Br)cc(Br)cc1CN[C@H]1CC[C@H](O)CC1 [Ambroxol HCl] | 0.21 |
| COc1cc2nc(N(C)CCCNC(=O)C3CCCO3)nc(N)c2cc1OC (stereo not given) | 0.343 |
| Clc1cccc(Cl)c1NC1=NCCN1 | 0.205 |
| CC1(C)S[C@@H]2[C@H](NC(=O)COc3ccccc3)C(=O)N2[C@H]1C(=O)O | 0.0184 |
| CS(=O)(=O)c1ccc(C2=C(c3ccccc3)C(=O)OC2)cc1 | 0.195 |
| COc1cc(Nc2ncc(F)c(Nc3ccc4c(n3)N(COP(=O)(O)O)C(=O)C(C)(C)O4)n2)cc(OC)c1OC [R788 (Fostamatinib)] | 0.503 |
| COC(=O)C1=C(C)NC(C)=C(C(=O)OC(C)C)C1c1cccc2nonc12 (stereo not given) | 0.00618 |
| Nc1cccc2c1CN(C1CCC(=O)NC1=O)C2=O (stereo not given) [Lenalidomide] | 0.34 |
| Cc1ccc(Nc2c(F)cccc2Cl)c(CC(=O)O)c1 | 0.0553 |
| CN(C)CCOc1ccc(/C(=C(/CCCl)c2ccccc2)c2ccccc2)cc1 | 0.000588 |
| CC1=C(CC(=O)O)c2cc(F)ccc2/C1=C\c1ccc([S+](C)[O-])cc1 (stereo not given) | 0.33 |
| COC1=CC(=O)C[C@@H](C)[C@]12Oc1c(Cl)c(OC)cc(OC)c1C2=O | 0.227 |
| CC(=O)OCC(=O)[C@@]1(O)CC[C@H]2[C@@H]3CCC4=CC(=O)CC[C@]4(C)[C@@]3(F)[C@@H](O)C[C@@]21C | 0.287 |
| CNCc1ccc(-c2[nH]c3cc(F)cc4c3c2CCNC4=O)cc1 | 0.424 |
| C#C[C@]1(O)CC[C@H]2[C@@H]3CCc4cc(O)ccc4[C@H]3CC[C@@]21C [Ethinyl Estradiol] | 0.246 |
| CCCCC(=O)O[C@]1(C(=O)CO)CC[C@H]2[C@@H]3CCC4=CC(=O)CC[C@]4(C)[C@H]3[C@@H](O)C[C@@]21C | 0.382 |
| Cc1c(OCC(F)(F)F)ccnc1C[S@@+]([O-])c1nc2ccccc2[nH]1 | 0.348 |
| CN1CCCN=C1COC(=O)C(O)(c1ccccc1)C1CCCCC1 (stereo not given) | 0.399 |
| c1cnc2cc3c(cc2n1)[C@@H]1CNC[C@H]3C1 [Varenicline tartrate] | 0.504 |
| Clc1ccc(C(Cn2ccnc2)OCc2ccc(Sc3ccccc3)cc2)c(Cl)c1 (stereo not given) [Fenticonazole nitrate] | -0.002 |
